# Screening results from PubChem.
# Shown are actives, neighbours in structure and some others; about 6.2% of the full set was active somewhere.
# Gal4-VP16 FLuc = Gal4-VP16 reporter inhibition counter-screen; AID 2546; Potency, µM (titrated, usually from 53.6 µM), for inactives: top-dose activity, negative = inhibition, actives largely listed as inhibitors; Drosophila S2 Gal4-VP16 UAS-luciferase, luminescence, 20 h; hit rate 3.5% among 310,000;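 note: Gal4-VP16 expression switched on by copper sulfate through the metallothionein promoter; nearly all actives have a fitted effect of over 50% in size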
# RORgamma inh = blocks mouse ROR gamma transcriptional activity | Potency, µM (doses to about 53.6 µM), for the others: top-dose activity change, negative = inhibition, hits mostly inhibitors | Drosophila S2 Gal4-RORgamma UAS-luciferase reporter, 20 h | AID 2551 | P51450 | hit rate 5.4% among 310,000; note: nearly all actives have a fitted effect of over 60% in size
# Target sequence (P51450 whole entry, looked up, the tested form may be a part): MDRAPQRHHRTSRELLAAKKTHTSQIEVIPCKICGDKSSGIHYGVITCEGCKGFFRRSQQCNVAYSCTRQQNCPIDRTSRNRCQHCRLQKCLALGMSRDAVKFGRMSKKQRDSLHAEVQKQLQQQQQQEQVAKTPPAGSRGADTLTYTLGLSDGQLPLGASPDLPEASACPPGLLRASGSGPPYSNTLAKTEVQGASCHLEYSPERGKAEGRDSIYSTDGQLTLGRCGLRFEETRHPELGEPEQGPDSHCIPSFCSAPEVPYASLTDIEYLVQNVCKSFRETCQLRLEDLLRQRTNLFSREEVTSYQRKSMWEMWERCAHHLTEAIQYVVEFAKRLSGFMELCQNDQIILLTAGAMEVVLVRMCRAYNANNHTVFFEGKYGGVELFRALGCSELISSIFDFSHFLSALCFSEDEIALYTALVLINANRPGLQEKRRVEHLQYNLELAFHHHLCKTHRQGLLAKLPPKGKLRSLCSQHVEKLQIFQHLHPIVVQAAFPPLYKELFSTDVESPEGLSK
#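 ROR gamma transcriptional activity was tracked as Gal4-UAS luciferase output in stably transfected Drosophila Schneider cells, with compound added 1 hr before 700 uM copper sulfate induction and a 20 hr ambient-temperature incubation.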
# Luc counter = counter-screen: inhibitors of Kinase-Glo firefly luciferase; Q27757; Kinase-Glo luciferase, ATP luminescence, 8 min; Potency, µM (top dose mostly 38.3 µM), for the others: top-dose activity change, negative = inhibition, actives largely listed as inhibitors; hit rate 0.28% among 200,000; AID 1379; note: nearly all actives have a fitted effect of over 60% in size
#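 Luminescence was the read-out, taken after 8-minute incubation at ambient temperature. Luciferase turned over luciferin with 10 uM ATP in imidazole pH 7.2 buffer containing KCl, MgCl2, Tween 20 and BSA.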
# Active calls of the source: *; ? = inconclusive; · = not tested or not shown; ! = not active in a repeat; [ ] = dose if it differs, or a comment. Calls come from the whole dose curve; as a rule, active = well fitted curve in the direction sought with a large enough effect; inconclusive = small, poorly fitted or top-dose-only effect, or another doubt; inactive = no such curve, though single readings can be large; an effect the other way counts as inactive or inconclusive. % is set by controls: 0 for no effect and ±100 for the full control effect; potency is the fitted concentration of half-maximal effect.
SMILES,Gal4-VP16 FLuc,RORgamma inh,Luc counter
CC(=O)Nc1ccc(/C=N/NC(=S)NC(C)C)cc1,-17.1%,15.8µM*,-0.1%
CC(=O)OC[C@@H]1O[C@@H](O/N=C2/C[C@@H](O)[C@@H](O)[C@@H]3[C@@H]4C(=O)N(C5CCCCC5)C(=O)[C@H]4CC[C@@H]23)[C@H](OC(C)=O)[C@H](OC(C)=O)[C@@H]1OC(C)=O,0.6%[10 µM],-0.3%[10 µM],·
COc1cc(CCCN2C(=S)NC[C@H]2Cc2ccc(O)cc2)cc(OC)c1OC,-9.4%,33.4%,·
COc1ccccc1NS(=O)(=O)c1cccc(C(=O)N/N=C/c2ccc(C)o2)c1,14.1µM*,11.2µM*,·
CN(C)c1ccc(C(=O)NCc2ccc3c(c2)CCO3)cc1,-12.6%,6.8%,·
NC1=NC[C@H](c2ccccc2)N1CCc1cccc(F)c1,3.3%,-13.4%,·
NS(=O)(=O)c1ccc(CNC(=O)c2cc(-c3ccccn3)nc3ccc(Cl)cc23)cc1,-11.0%,-20.9%,·
O=C(O)CCC(=O)C(=O)O,-9.5%,18.8%[10 µM],1.9%[7.66 µM]
O=C(O)CCc1ncc(C(F)(F)F)cc1Cl,12.3%,25.9%,-2.3%
CCC1=NN(C(=O)Cc2ccc([N+](=O)[O-])cc2)C(O)(C(F)(F)F)C1 (stereo not given),9.9%,?,·
COc1ccc(N(CC(=O)N/N=C(\C)c2ccccc2)S(=O)(=O)c2ccccc2)cc1,-2.5%,-3.1%,·
NC1=C(O)C(=O)[C@H](c2c[nH]c3ccc(OCc4ccccc4)cc23)O1,·,·,-3.7%[7.66 µM]
O=S1(=O)C=CC(Nc2ccccc2)C1 (stereo not given),-5.0%,22.4%,-0.6%
CC(=O)N[C@@H](CSC(=O)[C@]1([C@@H](O)C(C)C)NC(=O)[C@H](C)[C@@H]1O)C(=O)O,-27.4%[10 µM],?,-1.4%[39.9 µM]
COc1cc(NC(=S)Nc2cccc(C)n2)cc(OC)c1OC,8.91µM*,2.51µM*,-0.7%
CC(=O)Nc1ccc(OCCOc2ccc(/C=C3/C(=N)N4C=CSC4=NC3=O)cc2)cc1,-3.9%,?,·
COc1ccc(OC)c(CNC(=O)C2CCC(=O)N(CCCN3CCCC3=O)C2)c1 (stereo not given),3.1%,1.3%,·
Cn1cccc1/C=C(\C#N)C(N)=S,3.0%,-14.8%,·
O=S(=O)(Nc1nc(-c2ccccc2)cs1)c1cc(Cl)ccc1Cl,-13.3%,3.9%,·
O=C(CNC(=O)c1ccccc1)OCC(=O)c1cccs1,2.8%,-20.2%,·
Cc1cc(Cl)ccc1NC(=S)NCC(C)C,7.08µM*,4.47µM*,0.1%
COc1cc(OC)nc(NC(=S)NC(=O)c2ccccc2)n1,?,5.01µM*,1.0%
O=C(N/N=C/c1c(O)n(-c2ccc(Cl)cn2)c(=O)c2ccccc12)C1CC1,7.94µM*,5.62µM*,1.0%
c1coc(CNc2ncnc3sc4c(c23)CCCCC4)c1,7.1%,-18.4%,1.2%
O=C(N/N=C/c1ccccn1)c1ccc(Br)o1,?,12.6µM*,-8.2%
SMILES,Gal4-VP16 FLuc,RORgamma inh,Luc counter
Cc1cc(=O)oc2cc(Oc3ccc(C(N)=O)cc3[N+](=O)[O-])ccc12,-1.9%,8.2%,·
COc1ccc(CNc2cccc3[nH]c(C(F)(F)F)nc23)cc1OC,-15.6%,4.3%,·
CCOC(=O)c1ccc(-c2c(C(=O)OCC)oc3cc(O)c(CC)cc3c2=O)o1,?,3.16µM*,-2.7%
O=C1c2ccc(Br)cc2C(=O)N1c1ccc(Cc2ccncc2)cc1,14.1µM*,?,2.6%
Oc1c(I)cc(Cl)c2cccnc12,1µM*!,0.398µM*,3.2%
COc1ccc(C2CC(c3ccccc3)=NN2c2ccc(S(N)(=O)=O)cc2)cc1OC (stereo not given),-3.6%,7.9%,1.8%
CCCC[C@@H]1CNC(=O)C(=O)N1CCc1cc(C(F)(F)F)cc(C(F)(F)F)c1,-3.6%,0.9%,·
C=CCNC(=O)/C(C#N)=C/c1c(C)nn(-c2ccccc2)c1Cl,12.6µM*,?,0.9%
CC(C)=NNC(=O)C1=NNC(=O)C1,-4.3%,0.7%,·
O=C(NN=C1C2CC3CC(C2)CC1C3)c1ccccc1O,-28.2%,12.6µM*,·
O=C1CC(c2ccccc2Cl)=NN(c2ncnc3ccccc23)C1=O,8.3%,?,-0.8%
CCC1=NN(C(=O)Cc2ccccc2)C(O)(c2ccncc2)C1 (stereo not given),?,-0.2%,-2.6%
COc1ccc(-c2nc(-c3ccncc3)no2)c(OC)c1,?,7.94µM*,·
C=CCn1c(SCC(=O)Nc2sccc2C(N)=O)nc2ccc(Cl)cc2c1=O,-16.9%,0.2%,1.8%
Cc1ccnc(NC(=O)c2ccc(Cl)s2)c1,?,-30.7%,·
CCN1C(=O)[C@H]2[C@H]3[C@H](O)[C@H](O)C/C(=N/NC(=O)OCc4ccc(OC)cc4)[C@H]3CC[C@@H]2C1=O,-6.3%[10 µM],-25.4%[10 µM],·
C=CCn1c(C)cc(C2=NNC(=Nc3ccc(C)cc3)SC2)c1C,4.1%,39.1%,-0.1%
COC(=O)[C@@H]1CC[C@H](C)[C@@H](c2ccc(C)cc2)N1C(=O)c1ccc(/C=N\O[C@@H](C)c2cn([C@H]3COC[C@H]3O)nn2)cc1,6.4%[10 µM],-22.0%[10 µM],·
Cc1ccc(C)c(NC(=S)NC(NC(=O)/C=C/c2ccccc2)C(Cl)(Cl)Cl)c1 (stereo not given),11.2µM*,5.01µM*,-4.5%
N#C/C(=C/c1ccc(-c2ccccc2)o1)c1nc(-c2cccs2)cs1,0.1µM*,?,2.4%
COc1cccc(C2=Nn3c(nnc3-c3cc(OC)ccc3OC)SC2)c1,-5.0%,23.3%,·
Cc1cc(-c2ccccc2)nc(N(C)NC(=O)c2ccc(Cl)cc2)c1S(C)(=O)=O,-19.8%,2.1%,-2.6%
Cc1ccc(C(=O)NNC(=O)/C=C\C(=O)O)cc1,3.2%,?,·
CSc1ccc(/C=N/n2c(C3CCCCC3)n[nH]c2=S)cc1,?,1.58µM*,·
C/C(=N\NC(=O)c1cc(-c2ccccn2)nc2ccccc12)c1cccc([N+](=O)[O-])c1,2.8%,?,5.0%
SMILES,Gal4-VP16 FLuc,RORgamma inh,Luc counter
Cc1ccc(CCC(=O)Nc2ccc(Cl)cc2)o1,8.9%,-27.1%[1.91 µM],·
COc1ccc(OCc2n[nH]c(=S)n2-c2ccc(C)cc2)cc1,?,2.24µM*,-2.7%
COc1cc(C2NC(=O)C(C#N)=C(Nc3cccc(C)c3)S2)ccc1O (stereo not given),?,-40.3%,·
COc1ccc(Cl)cc1C(=O)NNC(=S)NC1CCCCC1,?,0.251µM*,·
CCn1c2ccc(C)cc2c2n[nH]c(=S)nc21,3.16µM*,-42.1%[1.91 µM],·
O=C(Nc1ccccc1)c1ccc(CSc2ccccn2)cc1,0.8%,2.2%,11.2µM*
CC(=O)N1CCC2(CC1)CN(c1cccc(-c3ccccc3)c1)C2,12.6µM*,20.1%,-2.9%
c1ccc(Nc2ncnc3sccc23)cc1,-11.2%,-28.2%,·
O=C(N/N=C/c1cccnc1)c1ccc([N+](=O)[O-])cc1Cl,1.9%,-33.5%,·
COC(=O)Cc1ccc(NC(=O)c2ccccc2Br)cc1,-5.9%,-14.8%,-2.9%
CCCCN(c1nc2ccccc2nc1Cl)S(=O)(=O)c1ccc(C)cc1,2.51µM*,-34.6%,·
O=C(CCCN1C(=O)/C(=C/c2cccs2)SC1=S)Nc1ccc(O)c(C(=O)O)c1,?,-26.4%,3.5%
COC(=O)c1ccc(/C=C(\C#N)C(=O)NC(C)c2ccccc2)cc1 (stereo not given),4.47µM*,0.501µM*,1.2%
Cc1ccc(N(Cc2ccc(C(=O)NN=C3CCN(C)CC3)cc2)S(C)(=O)=O)cc1C,2.3%,-35.6%,-1.1%
CC(C)OCCCNC(=O)c1ccc(CS(=O)(=O)c2cccc(C(F)(F)F)c2)o1,-13.0%,-8.9%,·
CSc1nnc(CCCCCCCCc2nnc(SC)o2)o1,-3.4%,4.7%,·
O=C(NC(=S)Nc1cc([N+](=O)[O-])ccc1O)c1ccc2c(c1)OCO2,2.82µM*,3.98µM*,·
O=C1ON=C(c2ccccc2)/C1=C/c1ccc(-c2ccccc2[N+](=O)[O-])o1,10µM*,?,0.8%
